Experimental data: publication PMC12215968

Key:
[1] = biological target: Heat shock-related 70 kDa protein 2 (UniProt P54652); assay: cross-linking mass spectrometry
[2] = biological target: Heat shock protein 105 kDa (UniProt Q92598); assay: cross-link between two proteins; cross-linking mass spectrometry
Histone H2B type 1-L = Histone H2B type 1-L (UniProt Q99880); assay: cross-linking mass spectrometry
Nucleobindin-1 = Nucleobindin-1 (UniProt Q02818); assay: cross-linking mass spectrometry
14-3-3 protein epsilon = 14-3-3 protein epsilon (UniProt P62258); assay: cross-link between two proteins; cross-linking mass spectrometry
[3] = biological target: 26S proteasome non-ATPase regulatory subunit 1 (UniProt Q99460); assay: as above
[4] = biological target: 26S proteasome regulatory subunit 10B (UniProt P62333); assay: as above
[5] = biological target: 26S proteasome regulatory subunit 7 (UniProt P35998); assay: as above
[6] = biological target: ATP synthase F(1) complex subunit alpha, mitochondrial (UniProt Q03265); assay: as above
[7] = biological target: ATP synthase F(1) complex subunit gamma, mitochondrial (UniProt Q91VR2); assay: as above
[8] = biological target: Creatine kinase U-type, mitochondrial (UniProt P12532); assay: as above
[9] = biological target: Elongation factor 1-alpha 2 (UniProt Q05639); assay: as above
[10] = biological target: Heterogeneous nuclear ribonucleoprotein A1-like 2 (UniProt Q32P51); assay: as above
[11] = biological target: NADH dehydrogenase [ubiquinone] 1 beta subcomplex subunit 5, mitochondrial (UniProt Q9CQH3); assay: as above
Septin-10 = Septin-10 (UniProt Q9P0V9); assay: as above
Tubulin beta-2B chain = Tubulin beta-2B chain (UniProt Q9BVA1); assay: as above

Question: With Heat shock 70 kDa protein 4, P34932 as the substance, how does the “listed as a hit” value [1] read?
Answer: yes

Question: What about the “listed as a hit” value [2] of the same substance?
Answer: yes

Question: With “Non-histone chromosomal protein HMG-14, P05114” as the substance, how does the “listed as a hit” value (Histone H2B type 1-L) read?
Answer: yes

Question: Which “listed as a hit” value (Nucleobindin-1) does the source give for Nucleobindin-2, P80303 here?
Answer: yes

Question: How did the “listed as a hit” value (14-3-3 protein epsilon) turn out when 14-3-3 protein sigma, P31947 was run?
Answer: yes

Question: With Proteasome subunit alpha type-4, P25789 as the substance, how does the “listed as a hit” value [3] read?
Answer: yes

Question: Which “listed as a hit” value [4] does the source give for “26S proteasome non-ATPase regulatory subunit 7, P51665” here?
Answer: yes

Question: How did the “listed as a hit” value [4] turn out when Proteasome subunit alpha type-6, P60900 was run?
Answer: yes

Question: Proteasome subunit alpha type-7, O14818 was tested. Which “listed as a hit” value [5] did it give?
Answer: yes

Question: “ATP synthase F(1) complex subunit epsilon, mitochondrial, P56382” was tested. Which “listed as a hit” value [6] did it give?
Answer: yes

Question: Which “listed as a hit” value [7] does the source give for “ATP synthase F(1) complex subunit alpha, mitochondrial, Q03265” here?
Answer: yes

Question: With Creatine kinase B-type, P12277 as the substance, how does the “listed as a hit” value [8] read?
Answer: yes

Question: Elongation factor 1-beta, P24534 was tested. Which “listed as a hit” value [9] did it give?
Answer: yes

Question: Which “listed as a hit” value [10] does the source give for “Heterogeneous nuclear ribonucleoprotein A0, Q13151” here?
Answer: yes

Question: For “NADH dehydrogenase [ubiquinone] 1 subunit C2, Q9CQ54”, which “listed as a hit” value [11] is on record?
Answer: yes

Question: Septin-7, Q16181 was tested. Which “listed as a hit” value (Septin-10) did it give?
Answer: yes

Question: How did the “listed as a hit” value (Tubulin beta-2B chain) turn out when Tubulin-specific chaperone A, O75347 was run?
Answer: yes
